# Assay results: PubChem BioAssay (NCATS)
# Records with an inconclusive call do not appear. Where a call stands in place of a potency, no number is given. The source made the active and inactive calls. The call rests on the fitted dose curve; in most records, active means well fitted inhibition curve with a large enough effect; inconclusive means small, poorly fitted or top-dose-only effect; inactive means no such curve, though single readings can be large or run the other way.
# Tested on: Zika virus NS2B-NS3 protease (linked construct)
# Assay: Primary screen NINDS Rhodamine qHTS for Zika virus inhibitors (AID 1347160); further: nearly all actives have a fitted effect of over 55% in size
# Settings: purified NS2B-NS3 protease, Rhodamine110 substrate fluorescence; series mostly up to 57.1 µM
# Procedure, shortened: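 Aprotinin served as in-plate control. Conditions: 25 nM linked NS2B-NS3, pH 8.0 Tris buffer, titrated compounds, 15 min preincubation and 15 min reaction with 1.5 microM Rhod110 substrate at room temperature.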
# Potency means the concentration at half of the fitted maximal effect.
row,Compound,Potency
1,CC1CC(O)/C=C/C(O)C(O)CC(=O)Cc2c(Cl)c(O)cc(O)c2C(=O)O1 (centres undefined),inactive
2,Nc1nc2c(c(=O)[nH]1)C[C@@H](CCc1ccc(C(=O)N[C@@H](CCC(=O)O)C(=O)O)cc1)CN2,inactive
3,CC1(C)CC[C@]2(C(=O)O[C@@H]3O[C@H](CO)[C@@H](O)[C@H](O)[C@H]3O)CC[C@]3(C)C(=CCC4[C@@]5(C)CC[C@H](O[C@@H]6O[C@H](C(=O)O)[C@@H](O)[C@H](O)[C@H]6O)C(C)(C)C5CC[C@]43C)C2C1 (some centres undefined),inactive
4,CN(C)C/C=C/C(=O)Nc1cccc(C(=O)Nc2cccc(Nc3ncc(Cl)c(-c4c[nH]c5ccccc45)n3)c2)c1,inactive
5,C=C1C(OC(=O)/C(C)=C\C)[C@@]23CCC4[C@@](C)(CCC[C@@]4(C)C(=O)O)C2CC[C@H]1C3OC(C)=O (some centres undefined),inactive
6,O=C(/C=C\c1ccc(O)cc1)N[C@@H](Cc1ccc(O)cc1)C(=O)O,12.6 µM (active)
7,CC(C)=C/C=C\[C@H](C)[C@H]1CC[C@]2(C)C[C@@H]3C(C)=CC(=O)C3/C(CO)=C\C[C@@H]12 (some centres undefined),inactive
8,CC1(C)CCC[C@@]2(C)C1[C@H](OC(=O)/C=C/C=C/C(=O)O)C=C1COC(=O)[C@@]12O (some centres undefined),inactive
9,O=C1NC(Cc2ccccc2)C(=O)N2CCCC12 (centres undefined),inactive
10,C/C=C1\[C@H](O[C@@H]2O[C@H](CO)[C@@H](O)[C@H](O)[C@H]2O)OC=C(C(=O)OC)[C@H]1CC(=O)OC[C@H]1O[C@@H](OCCc2ccc(O)cc2)[C@H](O)[C@@H](O)[C@@H]1O,inactive
11,CC(=O)O[C@H]1C[C@@](O)(C(C)C)C2[C@@H](OC(=O)c3ccc(O)cc3)C[C@@]3(C)O[C@H]3C[C@]21C (some centres undefined),inactive
12,N[C@H]1Cc2ccccc2N(O)C1=O,inactive
13,CC(C)CNCc1ccc(-c2ccccc2S(=O)(=O)N2CCCC2)cc1,inactive
14,Cc1cc2c(c(=O)[nH]1)OC(C(O)CC(C)C)O2 (centres undefined),inactive
15,Nc1nc(Nc2ccc(S(N)(=O)=O)cc2)n(C(=S)Nc2c(F)cccc2F)n1,inactive
16,[N-]=[N+]=N[C@]1(CO)O[C@@H](n2ccc(=O)[nH]c2=O)[C@@H](O)[C@@H]1O,inactive
17,CN1c2ccccc2C(=O)N2CCC3c4ccccc4NC3C21 (centres undefined),inactive

row,Compound,Potency
1,O=C1NC(=O)C(c2cn3c4c(cccc24)CCC3)C1c1c[nH]c2ccccc12 (centres undefined),inactive
2,C/C=C/C1=CC2=C(CO1)C(=O)C(C)(O)C(OC(=O)c1c(C)cc(OC)cc1O)C2 (centres undefined),inactive
3,CC1(O)CC(O)C2(O)C=COC(O[C@@H]3O[C@H](CO)[C@@H](O)[C@H](O)[C@H]3O)C12 (some centres undefined),inactive
4,C[C@H](NC(=O)CCc1nc2ccccc2c(=O)[nH]1)c1ccccc1,inactive
5,C/C=C/c1ccc2oc(-c3ccc(O)c(OC)c3)c(C)c2c1,inactive
6,Cc1cc(C)c(CNC(=O)c2cc(-c3ccc(CN4CCOCC4)cc3)cc3c2cnn3C2CCCC2)c(=O)[nH]1,inactive
7,Nc1ncnc2c1nc(N)n2[C@@H]1O[C@H](CO)[C@@H](O)[C@H]1O,inactive
8,C=C1C(=O)OC2/C=C(\CO)CC/C=C(\C=O)CC(OC(=O)CC(C)C)C12 (centres undefined),inactive
9,CC(=O)OC1C(O)CC2(C)C(CCC(C)C23Cc2c(O)cc(CO)c(C=O)c2O3)C1(C)C (centres undefined),inactive
10,O=C(c1ccc2nccnc2c1)N1CCCCC1,inactive
11,C/C=C/C=C/[C@@H]1O[C@](O)([C@H](CC)C(=O)NC/C=C/C=C(\C)[C@@H](OC)[C@@H](C)C2OC(/C=C/C=C/C=C(\C)C(=O)c3c(O)cc[nH]c3=O)[C@H](O)[C@@H]2O)[C@H](O)[C@H](O)C1(C)C (some centres undefined),inactive
12,C=C[C@H]1[C@H](O[C@@H]2O[C@H](CO)[C@@H](O)[C@H](O)[C@H]2O)OC=C(C(=O)OC)[C@H]1C[C@@H]1c2cc(O)c(O)cc2CCN1C(C)=O,inactive
13,C[C@@H]1CCC/C=C/[C@H]2CC(=O)C[C@@H]2[C@@H](O)/C=C/C(=O)O1,inactive
14,COC(=O)C1(C)c2[nH]c3ccccc3c2CCN1C(=O)CCl (centres undefined),inactive
15,CC(=O)O[C@H]1CC[C@@]2(C)C(CC[C@@H](C)[C@]23Cc2c(O)cc4c(c2O3)CN([C@@H](CCC(=O)O)C(=O)O)C4=O)C1(C)C (some centres undefined),inactive
16,CC(=O)SCC(=O)c1ccc(NS(=O)(=O)c2ccc(OCCCN(C)C)cc2)nc1,inactive
17,COc1cc(C(=O)OC[C@H]2O[C@@H](Oc3ccccc3/C=C/C(=O)O)[C@H](O)[C@@H](O)[C@@H]2O)cc(OC)c1OC,inactive
